# Test results published in PubChem BioAssay (NCATS).
# Results filed as inconclusive are left out. Where a call stands in place of a potency, no number is given. Calls of active or inactive are those of the source. The call rests on the fitted dose curve; in most records, active means well fitted curve in the direction sought with a large enough effect; inconclusive means small, poorly fitted or top-dose-only effect, or another doubt; inactive means no such curve, though single readings can be large; an effect the other way counts as inactive or inconclusive. Where a SMILES comes first, the peptide text is derived from it. The star is where a group is joined. AMC = Cc1cc(=O)oc2cc(N*)ccc12; Cbz = O=C(OCc1ccccc1)*; Hexanoyl = CCCCCC(=O)*
# Test system: not listed separately
# Test: Confirmatory screen GU Rhodamine qHTS for Zika virus inhibitors qHTS (AID 1347157); further: nearly all actives have a fitted effect of over 70% in size
# Settings: purified enzyme assay, Rhodamine110 substrate fluorescence, 15 min; series mostly up to 114 µM
# Procedure, shortened: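 Unlinked NS2B/NS3, 25 nM; Rhod110 peptide, 1.5 microM; compounds, up to 114 microM. Reaction run 15 min at RT in 10 mM Tris-HCl pH 8.0, 0.01% Tween 20; kinetic fluorescence change fitted with a 4-parameter Hill model.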
# Potency means the concentration at half of the fitted maximal effect.
Compound,Potency,"activity change, negative = inhibition"
CC(C)CC(c1c(O)c(C=O)c(O)c(C=O)c1O)C1CCC(C)(O)C2CC(C(C)(C)O)CCC12C (stereo not given),3.41 µM (active),
Cc1ccccc1-n1nc(-c2c(-c3ccc(F)cc3)nn3c2NC[C@@H](CO)C3)ccc1=O,inactive,
CSCC[C@H](NC(=O)[C@H](CO)NC(=O)[C@H](CCC(=O)O)NC(C)=O)C(=O)N[C@H](C=O)CC(=O)O (Ac-ESMD-aldehyde),,8.12% [at 22 µM] (inactive)
CC1(C)CC[C@]2(C(=O)O)CC[C@]3(C)C(=CCC4[C@@]5(C)CC[C@H](O[C@@H]6O[C@H](C(=O)O)[C@@H](O)[C@H](O)[C@H]6O)C(C)(C)C5CC[C@]43C)C2C1 (stereo not given in full),5.84 µM (active),
Cn1cc(-c2c[nH]c3ncnc(N4CCOCC4)c23)cn1,inactive,
CCCCCC(=O)N1CCC[C@H]1C(=O)N[C@@H](Cc1ccc(O)cc1)C(=O)OC (Hexanoyl-Pro-Tyr-OMe),inactive,

# Test system: Zika virus NS2B-NS3 protease (unlinked complex)
# Test: Primary screen GU Rhodamine qHTS for Zika virus inhibitors: Unlinked NS2B-NS3 protease assay (AID 1347159); further: nearly all actives have a fitted effect of over 60% in size
# Settings: Recombinant ZIKV NS2B-NS3 protease, Rhodamine110 substrate fluorescence; series mostly up to 107 µM
# Procedure, shortened: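 Compounds, tested up to 114 microM, were incubated for 15 minutes with 25 nM unlinked NS2B-NS3 protease at pH 8.0. Cleavage of 1.5 microM Rhodamine110 substrate was then followed by fluorescence for 15 minutes.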
row,Compound,Potency
1,CC(/C=C/C=C(\C)C(=O)O[C@@H]1O[C@H](CO[C@@H]2O[C@H](CO)[C@@H](O)[C@H](O)[C@H]2O)[C@@H](O)[C@H](O)[C@H]1O)=C\C=C\C=C(C)\C=C\C=C(/C)C(=O)O[C@@H]1C[C@](O)(C(=O)O)C[C@@H](O)[C@H]1OC(=O)/C=C/c1ccc(O)c(O)c1,1.78 µM (active)
2,O=C(N[C@H](Cc1ccccc1)C(=O)O)c1sc2cc(F)ccc2c1Cl,39.8 µM (active)
3,C=C(C)[C@H]1CC[C@]2(C(=O)O)CC[C@]3(C)C(CCC4[C@@]5(C)CCC(=O)C(C)(C)C5CC[C@]43C)C12 (stereo not given in full),7.08 µM (active)
4,OCC(O)C(c1c[nH]c2ccccc12)c1c[nH]c2ccccc12 (stereo not given),50.1 µM (active)
5,COc1cc(/C=C/C(=O)O[C@@H]2C[C@](O)(C(=O)O)C[C@@H](O)[C@H]2O)ccc1O,inactive
6,c1cc(-c2cc(C3CCNCC3)[nH]n2)ccn1,inactive
7,CC1CCC2(C(=O)O)CCC3(C)C(=CCC4C5(C)CCC(O)C(C)(C(=O)O)C5CCC43C)C2C1(C)O (stereo not given),inactive
8,Cc1cc(=O)oc2cc(NC(=O)[C@H](CCC(=O)O)NC(=O)[C@H](CC(C)C)NC(=O)[C@H](CC(C)C)NC(=O)OCc3ccccc3)ccc12 (Cbz-Leu-Leu-Glu-{AMC}),inactive
9,Cc1ccccc1-n1nc(-c2c(-c3ccc(F)cc3)nn3c2NC[C@@H](CO)C3)ccc1=O,inactive
10,C[C@@]1(O)[C@H](O)[C@@H](CO)O[C@H]1n1cnc2c(=O)[nH]c(N)nc21,inactive
11,COc1c(-c2ccc(O)cc2)cc(OC)c2c1oc1cc(O)c(OC3OC(CO)C(O)C3O)cc12 (stereo not given),15.8 µM (active)
12,C=C1CCC2C(C)(C)CC(O)CC2(C)C1CCC(C)CCOC(=O)CCC(=O)O (stereo not given),2.51 µM (active)
13,CC(C)=C1CC2C(CCC2(C)O)C(C)(O)CC1=O (stereo not given),inactive
14,C=C1CCC2C(C)(C(=O)O)CCCC2(C)C1CC/C(C)=C\CO (stereo not given),inactive
15,CC1=CCC[C@@H]2[C@](CCc3ccoc3)(C(=O)O)[C@H](C)CC[C@@]12C,8.91 µM (active)
16,O=C(O)c1cc(C(F)(F)F)ccc1N1CC[C@H](OCc2ccccn2)C1,inactive
17,CC(C)CC(=O)NCCn1cc(C(=O)O)c(=O)cc1C(O)c1ccccc1 (stereo not given),inactive
18,C=C1CCC2C(C)(C)CC(=O)CC2(C)C1CCC(C)CCO (stereo not given),20 µM (active)
19,C/C1=C\CC(C)(C)/C=C/C/C(C(=O)O)=C/CC1,14.1 µM (active)
20,Cc1ccc(C)c(NC(=O)CNS(=O)(=O)c2ccc3[nH]c(=O)oc3c2)c1,inactive
21,COC(=O)C1=CO[C@@H](O[C@@H]2O[C@H](CO)[C@@H](O)[C@H](O)[C@H]2O)[C@@H]2C(CO)=CC[C@H]12,inactive
22,O=C(NCC(=O)N1CCCC1)Nc1ccc2ccccc2c1,inactive
23,C=C1CCC2C(C)(C)CC(O)CC2(C)C1CCC(C)CC(=O)O (stereo not given),11.2 µM (active)
24,COc1ccc(C(=O)CC(=O)O)c2c1C=CC(C)(C)O2,inactive
25,CCOc1ccc(-c2nn3ncccc3c2-c2ccc(S(C)(=O)=O)cc2)cc1,inactive
26,O=C(OCC(O)CO[C@@H]1O[C@H](C(=O)O)[C@@H](O)[C@H](O)[C@H]1O)c1ccccc1 (stereo not given in full),inactive
27,Cc1sc(C)c(C(=O)NC2(c3ccc(C(=O)O)cc3)CC2)c1Cc1ccc(C(F)(F)F)cc1,17.8 µM (active)
28,COc1cc(C2Oc3c(OC)cc(CCCO)cc3C2CO)ccc1O (stereo not given),39.8 µM (active)
29,Cc1cc(O[C@@H]2O[C@H](COC(=O)CC(=O)O)[C@@H](O)[C@H](O)[C@H]2O)c(C(C)C)cc1O,inactive
